PubChem BioAssay (NCATS)
Values without a mark were called inactive. Records with an inconclusive call do not appear. A call without a number means that no potency is given here. Active and inactive are the calls of the source. Unless noted, calls follow the shape of the dose curve; as a rule, active = well fitted curve in the direction sought with a large enough effect; inconclusive = small, poorly fitted or top-dose-only effect, or another doubt; inactive = no such curve, though single readings can be large; an effect the other way counts as inactive or inconclusive.

Experiments:
[1] = qHTS to identify inhibitors of the type 1 interferon - major histocompatibility complex class I in skeletal muscle: primary screen against the NCATS Pharmaceutical Collection (AID 1347407);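 also: luminescence of HiBiT knocked into endogenous HLA-B as interferon-induced MHC class I level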
Procedure, shortened: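 Compounds […] were added to CRISPR-engineered HLA-B-HiBiT C25cl48 human myoblasts with 4.0 ng/ml IFN-beta. After 24 hrs at 37 C, cells were lysed and HiBiT luminescence measured.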

[2] = target: Protein phosphatase 1D (Homo sapiens) (UniProt O15297); assay: RapidFire Mass Spectrometry qHTS Assay for Modulators of WT P53-Induced Phosphatase 1 (WIP1) (AID 1347424);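 also: amount of dephosphorylated VEPPL-S-QETFS peptide product formed by WIP1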; also: potency is read from the fitted curve at half-maximal effect; as to activity change, negative = inhibition: series mostly up to about 63 µM
Sequence of Protein phosphatase 1D (Homo sapiens) (O15297 whole entry, looked up): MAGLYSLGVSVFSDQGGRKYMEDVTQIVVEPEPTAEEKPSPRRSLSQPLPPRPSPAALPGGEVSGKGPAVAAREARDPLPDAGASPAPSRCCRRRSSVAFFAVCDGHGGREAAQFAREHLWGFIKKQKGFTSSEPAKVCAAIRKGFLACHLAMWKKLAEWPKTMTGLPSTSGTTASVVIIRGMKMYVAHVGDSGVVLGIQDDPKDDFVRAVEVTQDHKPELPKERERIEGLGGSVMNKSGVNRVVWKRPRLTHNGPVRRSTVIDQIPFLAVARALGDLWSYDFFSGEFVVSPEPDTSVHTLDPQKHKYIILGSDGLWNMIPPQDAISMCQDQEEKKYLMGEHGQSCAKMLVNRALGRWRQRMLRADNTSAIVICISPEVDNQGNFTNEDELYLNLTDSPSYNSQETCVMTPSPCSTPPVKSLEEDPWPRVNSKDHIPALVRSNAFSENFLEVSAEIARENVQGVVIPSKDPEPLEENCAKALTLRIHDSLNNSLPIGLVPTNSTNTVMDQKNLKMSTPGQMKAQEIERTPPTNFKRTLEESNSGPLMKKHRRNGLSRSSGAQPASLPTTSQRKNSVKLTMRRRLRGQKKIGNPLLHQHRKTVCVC
Procedure, shortened: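 10 nM WIP1 + cpd, 1 h RT; + 2 uM VEPPL-pS-QETFS, 5 min RT; stop 0.5% formic acid; labelled product standard 1 uM; RapidFire MS. Buffer 50 mM Tris pH 7.5, 30 mM MgCl2, 1 mM TCEP.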

[3] = target: Protein phosphatase 1D (Homo sapiens) (UniProt O15297); assay: Rhodamine-PBP qHTS Assay for Modulators of WT P53-Induced Phosphatase 1 (WIP1) (AID 1347425)
Procedure, shortened: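 Steps: enzyme with Rh-PBP sensor and compounds, room-temperature incubation of 1 hr, baseline read, addition of VEPPL-pS-QETFS (10 uM final), kinetic fluorescence reads at 525/598 nm. Activity equals final minus baseline signal.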

[4] = Primary qHTS for inhibitors of La Crosse Virus (LACV) - induced cell death in SH-SY5Y cells (AID 1508616);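 also: top concentration of the series differs between compounds; higher means more rescue of cells from virus-induced death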
Procedure, shortened: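 Luminescent ATP readout (ATPLite 1step, 5 min room temperature) measured rescue from LACV-induced death after 6 days of infection at 0.01 MOI; normalized to infected DMSO wells and uninfected DMSO wells.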

[5] = target: Calcium and integrin-binding protein 1 (Homo sapiens) (UniProt Q99828); assay: Primary qHTS for Identification of Calcium Integrin Binding Protein 1 (CIB1) Competitor (AID 1508620);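 also: GST tagged CIB1 binding a fluorescein labelled alphaIIb integrin peptide tracer; top concentration of the series differs between compounds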
Sequence of Calcium and integrin-binding protein 1 (Homo sapiens) (Q99828 whole entry, looked up): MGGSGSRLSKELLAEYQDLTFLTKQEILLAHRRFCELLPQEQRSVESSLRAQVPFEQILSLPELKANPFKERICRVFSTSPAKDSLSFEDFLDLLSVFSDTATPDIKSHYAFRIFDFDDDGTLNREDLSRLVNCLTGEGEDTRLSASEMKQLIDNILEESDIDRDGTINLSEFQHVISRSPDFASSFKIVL
Procedure, shortened: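 CIB1-GST (1 uM final) and compound incubated 15 min at room temperature before adding FITC-alphaIIb peptide tracer (100 nM final). Competition for binding read by fluorescence polarization (ex 480, em 540) after another 15 min at room temperature.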

[6] = qHTS to identify inhibitors of the type 1 interferon - major histocompatibility complex class I in skeletal muscle: primary screen against the NCATS LOPAC collection (AID 1347405);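 also: lytic HiBiT luminescence reporting HLA-B protein level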
Procedure, shortened: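 Immortalized human C25cl48 myoblasts with HiBiT knocked into endogenous HLA-B*08:01 were stimulated with 4.0 ng/ml IFN-beta and given compounds in a 7-point, 1:4.3 titration from 46 uM final; after 24 hrs, lytic HiBiT luminescence was read.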

[7] = qHTS for inhibitors of adenylyl cyclases using a fission yeast platform: a pilot screen against the NCATS LOPAC library (AID 1347410)
Procedure, shortened: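 GFP from fbp1-GFP reporter, read by Acumen laser cytometry, indicates AC inhibition in fission yeast expressing AC9, GNAS and PDE4D2. Cells grown 18 h in the dark at 30C with compounds, final up to 57 uM.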

[8] = target: Calcium and integrin-binding protein 1 (Homo sapiens) (UniProt Q99828); assay: Validation qHTS for Identification of Calcium Integrin Binding protein 1 (CIB1) Competitor (AID 1508618)
Procedure, shortened: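 In this qHTS validation, the LOPAC set (up to 114 uM) was tested for blocking CIB1 binding to a fluorescein-tagged alphaIIb peptide, with FP detection at 480/540 nm.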

[9] = Primary qHTS for Huh7 cytotoxicity: counterscreen for inhibitors of MERS-S pseudotyped particle cell entry (AID 1479147; calls by dose curve; also: potency is read from the fitted curve at half-maximal effect)
[10] = Primary qHTS for inhibitors of MERS-S pseudo-typed particle cell entry (AID 1479149; calls by dose curve; also: nearly all actives have a fitted effect of over 60% in size; also: potency is read from the fitted curve at half-maximal effect; as to activity change, negative = inhibition: series mostly up to about 57 µM)
[11] = Primary qHTS for Vero E6 cytotoxicity: counterscreen for inhibitors of SARS-S pseudo-typed particle cell entry (AID 1479150; calls by dose curve; also: potency is read from the fitted curve at half-maximal effect)
[12] = Counterscreen qHTS for small molecule stabilizers of the endoplasmic reticulum resident proteome: GLuc-NoTag assay (AID 1508627);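 also: SH-SY5Y cells given compound then 100 nM thapsigargin to empty ER calcium; series mostly up to about 76 µM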
Procedure, shortened: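 Luminescence of Gaussia luciferase secreted into the medium (coelenterazine, 0.07x final, unlysed cells) was the read-out. Human SH-SY5Y neuroblastoma cells constitutively secreting untagged GLuc received compound for 19 h, then 100 nM thapsigargin for 4 h.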

[13] = Confirmatory qHTS for small molecule stabilizers of the endoplasmic reticulum resident proteome: Secreted ER Calcium Modulated Protein (SERCaMP) assay (AID 1508628);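 also: SH-SY5Y cells given compound 16 h then thapsigargin 100 nM for 4 h; series mostly up to about 76 µM; nearly all actives have a fitted effect of over 40% in size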
Procedure, shortened: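 We seeded SH-SY5Y-GLuc-SERCaMP cells, added compounds (three concentrations in the primary run, eleven up to 76.6 uM in confirmation), incubated 16 h, depleted ER calcium with thapsigargin, and read luciferase 4 h later.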

[14] = Primary qHTS for inhibitors of SARS-S pseudo-typed particle cell entry (AID 1479145; calls by dose curve; also: series mostly up to about 57 µM; nearly all actives have a fitted effect of over 45% in size)
[15] = Validation qHTS assay for inhibitors of Activation Induced Cytidine Deaminase (AID): UDG Counterscreen signal (AID 1347427)
Procedure, shortened: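 Counterscreen read of UDG activity (2 U/mL, 4/3x) in the FRET deamination format with AID (1 uM, 4/3x), DJC20/DJC23 substrates (250 nM, 4x), 4 h at room temperature. NaOH stop, fluorescence at 560 ex/665 em.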

[16] = target: Single-stranded DNA cytosine deaminase (Homo sapiens) (UniProt Q9GZX7); assay: Validation qHTS assay for inhibitors of Activation Induced Cytidine Deaminase (AID): AID signal (AID 1347429)
Sequence of Single-stranded DNA cytosine deaminase (Homo sapiens) (Q9GZX7 whole entry, looked up): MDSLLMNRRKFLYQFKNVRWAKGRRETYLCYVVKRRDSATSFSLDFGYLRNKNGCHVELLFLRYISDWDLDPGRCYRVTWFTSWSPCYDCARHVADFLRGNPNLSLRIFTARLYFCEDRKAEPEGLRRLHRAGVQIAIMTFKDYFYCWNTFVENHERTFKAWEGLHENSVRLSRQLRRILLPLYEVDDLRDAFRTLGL
Procedure, shortened: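 AID and UDG were combined and compounds added at final up to 114 uM, then DJC20/DJC23 FRET substrate was added for 4 hr at room temperature. NaOH was then added for 30 min before fluorescence was read at 540/590 nm.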

[17] = target: Calcium and integrin-binding protein 1 (Homo sapiens) (UniProt Q99828); assay: Confirmatory qHTS for Identification of Calcium Integrin Binding Protein 1 (CIB1) Competitor (AID 1508617); also: nearly all actives have a fitted effect of over 65% in size
Procedure, shortened: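 Binding competition between test compounds and fluorescent alphaIIb peptide for 1 uM CIB1-GST is monitored by FP at 480/540 nm. Final compound range is up to 114 uM; unlabeled peptide serves as reference competitor.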

[18] = qHTS to identify inhibitors of the type 1 interferon - major histocompatibility complex class I in skeletal muscle: primary screen against the NCATS Mechanism Interrogation Plate v5.0 (MIPE) Libary (AID 1347411); also: nearly all actives have a fitted effect of over 65% in size
Procedure, shortened: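 Immortalized human C25cl48 myoblasts with HiBit knocked into endogenous HLA-B*08:01 were stimulated with 4.0 ng/ml IFN-beta and exposed to compounds (11-point 1:3 titration, top 46 uM final) for 24 hrs at 37 C; HiBiT lytic luminescence measured.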

[19] = Confirmatory qHTS for VERO E6 Cytotoxicity Assay: Counterscreen for SARS-CoV-2 CPE Assay (AID 1508605; calls by dose curve; also: series mostly up to about 20 µM; nearly all actives have a fitted effect of over 60% in size)
[20] = Confirmatory qHTS for activators (rescue) of SARS-CoV-2 Cytopathic Effect (CPE) (AID 1508606; calls by dose curve; also: potency is read from the fitted curve at half-maximal effect; nearly all actives have a fitted effect of over 70% in size)

In the case of Nc1ccc(Cl)cc1, the outcome [1] is reported as “inactive”, the Potency [2] is reported as “inactive” and the outcome [3] is reported as “inactive”. For the same compound, the outcome [4] was “inactive” and the outcome [5] was “inactive”.
In the case of Cc1ccc(Cl)c(O)c1, the outcome [1] is reported as “inactive”, the Potency [2] is reported as “inactive” and the outcome [4] is reported as “inactive”.
With C[C@]12CCC3C(CC[C@H]4C[C@H](O)CC[C@]34C)C1CC[C@@H]2C(=O)CO (stereo partly drawn) the Potency [6] was “inactive”, the outcome [7] was “inactive” and the outcome [4] was “inactive”. For the same compound, the outcome [8] was “inactive”.
In the case of c1ccc(C2(c3ccccc3)CC2C2=NCCN2)cc1 (stereo not drawn), the Potency [6] is reported as “inactive”, the Potency [9] is reported as “inactive” and the Potency [10] is reported as “inactive”. The Potency [11] was “inactive” and the outcome [4] was “inactive”.
For O=C(O)CC[N+](=O)[O-], the Potency [6] was “inactive”, the outcome [7] was “inactive” and the outcome [4] was “inactive”. The outcome [8] was “inactive”.
With C[C@@H]1O[C@H](C[N+](C)(C)C)C[C@H]1O the Potency [6] was “inactive”, the outcome [7] was “inactive” and the outcome [4] was “inactive”. The outcome [8] was “inactive”.
For NC1CCc2cc(O)c(O)cc2C1 (stereo not drawn), the Potency [6] was “inactive”, the outcome [7] was “inactive” and the outcome [8] was “inactive”. For the same compound, the Potency [12] was “inactive” and the Potency [13] was “inactive”.
Work on CC1=C(C(=O)O)N2C(=O)[C@@H](N)[C@H]2SC1 yielded an activity change, negative = inhibition [1] of -3.5% [at 19 µM], an activity change, negative = inhibition [2] of 5.52% [at 26.6 µM] and an activity change, negative = inhibition [3] of 6.57% [at 23.8 µM]. It also gave an activity change [4] of -1.92% [at 1.78 µM].
For O=S(=O)(O)C(F)(F)C(F)(F)C(F)(F)C(F)(F)C(F)(F)C(F)(F)C(F)(F)C(F)(F)F, the outcome [1] was “inactive”, the Potency [2] was 1580 nM (active) and the outcome [4] was “inactive”.
With O=C(O)COc1ccccc1 the outcome [1] was “inactive”, the Potency [2] was “inactive” and the Potency [14] was “inactive”. For the same compound, the Potency [9] was “inactive”, the Potency [10] was “inactive” and the Potency [11] was “inactive”. The outcome [4] was “inactive” and the outcome [5] was “inactive”.
With O=C(O)c1cc(Oc2ccc(C(F)(F)F)cc2Cl)ccc1[N+](=O)[O-] the outcome [3] was “inactive”.
For c1ccc(CCCN2CCN(CCOC(c3ccccc3)c3ccccc3)CC2)cc1, the outcome [15] was “inactive”.
In the case of CN[C@@H]1C[C@@H](c2ccc(Cl)c(Cl)c2)c2ccccc21, the outcome [15] is reported as “inactive”.
For COc1ccc2c(c[n+](C)c3c4cc5c(cc4ccc23)OCO5)c1OC, the outcome [16] was “inactive”.
In the case of CC(C)Oc1cccc(NC(=O)c2ccccc2C(F)(F)F)c1, the Potency [17] is reported as “inactive”.
In the case of Oc1ccc2c3c1O[C@H]1[C@@H](O)C=C[C@H]4[C@@H](C2)NCC[C@@]341, the Potency [12] is reported as “inactive”.
In the case of O=[N+]([O-])c1c2ccccc2cc2ccccc12, the Potency [12] is reported as “inactive” and the Potency [13] is reported as “inactive”.
With CN[C@@H](C)[C@H](O)c1ccccc1 the Potency [2] was “inactive” and the outcome [4] was “inactive”.
With CN1[C@H]2CC(O)C[C@H]1[C@H]1O[C@H]12 (stereo partly drawn) the Potency [18] was “inactive” and the outcome [5] was “inactive”.
For CC1(N2CCC(n3c([C@@H]4CCCNC4)nc4ccccc43)CC2)CCCCCCC1, the Potency [18] was “inactive”, the Potency [19] was “inactive” and the Potency [20] was 2820 nM (active). The outcome [5] was “inactive”.
With CCNC(=O)CC1N=C(c2ccc(Cl)cc2)c2cc(OC)ccc2-n2c(C)nnc21 (stereo not drawn) the Potency [18] was “inactive” and the outcome [5] was “inactive”.
In the case of CC(=O)[O][Hg][c]1ccccc1, the Potency [2] is reported as 28200 nM (active), the Potency [9] is reported as 3980 nM (active) and the Potency [10] is reported as 2240 nM (active). For the same compound, the Potency [11] was 10000 nM (active) and the Potency [17] was “inactive”.
For Cc1ccccc1-n1c(Cn2cnc3c(N)ncnc32)nc2cccc(C)c2c1=O, the Potency [18] was “inactive” and the outcome [5] was “inactive”.
In the case of CCNC(=O)C[C@@H]1N=C(c2ccc(Cl)cc2)c2cc(OC)ccc2-n2c(C)nnc21, the Potency [18] is reported as “inactive” and the outcome [5] is reported as “inactive”.
With O=C(O)CCCOc1ccc(Cl)cc1Cl the Potency [2] was “inactive”, the outcome [4] was “inactive” and the outcome [5] was “inactive”.
In the case of CC(C)[C@H]1C(=O)N[C@H](CO)Cc2c[nH]c3cccc(c23)N1C, the Potency [18] is reported as “inactive”, the Potency [19] is reported as “inactive” and the Potency [20] is reported as 1390 nM (active).
